Measurements: PubChem BioAssay (NCI)
Where “and” joins values, the source holds several entries; their conditions need not be identical. Equal entries are not always repeated. Compounds without any hit were thinned out: in the full panel of roughly 79,000, 15% have a hit. Calls of active or inactive are those of the source. No stated cut-off is given here; in the data, active means growth inhibition above about 70%; inactive means the rest.

Tests used:
[1] = NCI Yeast Anticancer Drug Screen. Data for the rad52 strain (AID 147);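 further: 0% = growth of vehicle-treated control cultures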; conditions: S. cerevisiae rad52 mutant growth inhibition, stronger effect = higher value
Procedure, shortened: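 The repair-mutant yeast strain was incubated with compounds, then growth was read and inhibition derived relative to vehicle.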

[2] = NCI Yeast Anticancer Drug Screen. Data for the rad50EPP+ strain (AID 151);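 further: 0% = growth of vehicle-treated control cultures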; conditions: S. cerevisiae rad50 mutant strain, stronger effect = higher value
Procedure, shortened: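 Vehicle-normalised growth inhibition; rad50EPP+ yeast strain, altered in DNA damage repair, compound-treated.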

[3] = NCI Yeast Anticancer Drug Screen. Data for the mgt1 strain (AID 153); conditions: S. cerevisiae mgt1 mutant growth inhibition, stronger effect = higher value
Procedure, shortened: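 Vehicle-normalized growth inhibition is determined in mgt1 yeast, a strain selected for a defined alteration in DNA repair or cell cycle control.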

[4] = NCI Yeast Anticancer Drug Screen. Data for the rad50 strain (AID 155);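 further: 0% = growth of vehicle-only cultures of the same strain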; conditions: S. cerevisiae rad50 strain growth inhibition, stronger effect = higher value
Procedure, shortened: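 Growth of the mutant yeast was measured after compound exposure and referenced to vehicle-treated cultures.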

[5] = NCI Yeast Anticancer Drug Screen. Data for the mec2-1 strain (AID 157); conditions: S. cerevisiae mec2-1 strain, stronger effect = higher value
Procedure, shortened: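 Mutant yeast (mec2-1) grown with compound; growth inhibition relative to vehicle control reported.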

[6] = NCI Yeast Anticancer Drug Screen. Data for the rad14 strain (AID 159);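 further: 0% = growth of vehicle-treated control cultures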; conditions: S. cerevisiae rad14 strain growth inhibition, stronger effect = higher value
Procedure, shortened: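 Here, inhibition of yeast growth was measured after compound exposure, using a strain with a genetic defect in DNA damage repair and vehicle-treated cultures as the reference.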

[7] = NCI Yeast Anticancer Drug Screen. Data for the sgs1 mgt1 strain (AID 161);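 further: 0% = growth of cultures given vehicle only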; conditions: S. cerevisiae sgs1 mgt1 strain, stronger effect = higher value
Procedure, shortened: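 This yeast growth screen uses a strain with defined DNA-repair lesions; compound-treated growth is compared with vehicle-treated growth.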

[8] = NCI Yeast Anticancer Drug Screen. Data for the CLN2oe strain (AID 163);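 further: 0% = growth of vehicle-only control cultures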; conditions: S. cerevisiae CLN2oe strain, stronger effect = higher value
Procedure, shortened: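 Compounds are applied to yeast harbouring a defined cell-cycle control change; reduced growth compared with vehicle-treated controls gives the value.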

[9] = NCI Yeast Anticancer Drug Screen. Data for the cln2 rad14 strain (AID 165);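 further: 0% = growth equal to vehicle treated cultures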; conditions: S. cerevisiae cln2 rad14 strain, stronger effect = higher value
Procedure, shortened: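 Readout is yeast growth inhibition versus vehicle-treated controls, using a strain with cln2 and rad14 alterations exposed to compound.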

[10] = NCI Yeast Anticancer Drug Screen. Data for the bub3 strain (AID 167); conditions: S. cerevisiae bub3 mutant strain, stronger effect = higher value
Procedure, shortened: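 Whole-cell yeast assay. The mutant strain was incubated with compounds, and growth inhibition was determined by comparison with vehicle-treated cells.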

[11] = NCI Yeast Anticancer Drug Screen. Data for the wt2 strain (AID 169);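 further: 0% = growth of vehicle-treated yeast cultures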; conditions: S. cerevisiae wt2 strain growth inhibition, stronger effect = higher value
Procedure, shortened: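 Against vehicle-treated controls, the growth of yeast exposed to each compound was compared, and the inhibition was recorded.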

[12] = NCI Yeast Anticancer Drug Screen. Data for the sgs1 strain (AID 173);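 further: 0% = growth of vehicle-only control cultures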; conditions: S. cerevisiae sgs1 mutant, stronger effect = higher value
Procedure, shortened: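 Each compound was added to cultures of the altered yeast strain. Growth was recorded, and inhibition was derived by comparison with vehicle controls.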

[13] = NCI Yeast Anticancer Drug Screen. Data for the mlh1 rad18 strain (AID 175); conditions: S. cerevisiae mlh1 rad18 strain growth inhibition, stronger effect = higher value
Procedure, shortened: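 Genetically defined yeast (DNA repair-deficient) exposed to compounds; growth inhibition determined relative to vehicle.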

[14] = NCI Yeast Anticancer Drug Screen. Data for the rad18 strain (AID 177); conditions: S. cerevisiae rad18 mutant growth inhibition, stronger effect = higher value
Procedure, shortened: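 Vehicle-treated cultures served as the baseline for scoring compound-induced growth inhibition in DNA-repair-mutant yeast.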

[15] = at 5.0 µM (retest, dose inferred, filed as 0.5)
[16] = at 50.0 µM (retest, dose inferred, filed as 5.0)

Measured: growth inhibition

COC1=C(N)C(=O)c2nc(-c3nc(C(=O)O)c(C)c(-c4ccc(OC)c(OC)c4O)c3N)ccc2C1=O
inactive: [7]; [15] 16% and 59% | [9]; [15] 13% and 49% | [10]; [15] 14% and 30%
active: [1]; at 1.2 µM 97% | [1]; at 3.7 µM 97% | [1]; at 11.0 µM 98% | [1]; at 33.0 µM 98% | [1]; at 100.0 µM 97% | [2]; at 1.2 µM 91% | [2]; at 3.7 µM 93% | [2]; at 11.0 µM 94% | [2]; at 33.0 µM 96% | [2]; at 100.0 µM 96% | [3]; at 1.2 µM 97% | [3]; at 3.7 µM 98% | [3]; at 11.0 µM 98% | [3]; at 33.0 µM 98% | [3]; at 100.0 µM 98% | [4]; at 1.2 µM 96% | [4]; at 3.7 µM 97% | [4]; [15] 96% and 98% | [4]; at 11.0 µM 97% | [4]; at 33.0 µM 98% | [4]; [16] 97% and 98% | [4]; at 50.0 µM 93.5% and 92.5% | [4]; at 100.0 µM 97% | [5]; at 1.2 µM 96% | [5]; at 3.7 µM 98% | [5]; [15] 97% and 99% | [5]; at 11.0 µM 99% | [5]; at 33.0 µM 99% | [5]; [16] 98% and 99% | [5]; at 50.0 µM 94% | [5]; at 100.0 µM 98% | [6]; at 1.2 µM 98% | [6]; at 3.7 µM 98% | [6]; at 11.0 µM 98% | [6]; at 33.0 µM 98% | [6]; at 100.0 µM 98% | [7]; [16] 98% and 96% | [7]; at 50.0 µM 94.2% and 93.8% | [8]; at 1.2 µM 89% | [8]; at 3.7 µM 93% | [8]; at 11.0 µM 96% | [8]; at 33.0 µM 97% | [8]; at 100.0 µM 96% | [9]; [16] 98% and 92% | [9]; at 50.0 µM 93% and 92.2% | [10]; at 1.2 µM 95% | [10]; at 3.7 µM 97% | [10]; at 11.0 µM 98% | [10]; at 33.0 µM 97% | [10]; [16] 98% and 93% | [10]; at 50.0 µM 94% and 92.8% | [10]; at 100.0 µM 98% | [11]; at 1.2 µM 91% | [11]; at 3.7 µM 97% | [11]; at 11.0 µM 97% | [11]; at 33.0 µM 98% | [11]; at 100.0 µM 97% | [12]; at 1.2 µM 95% | [12]; at 3.7 µM 97% | [12]; at 11.0 µM 98% | [12]; at 33.0 µM 98% | [12]; at 100.0 µM 97% | [13]; [15] 97% and 99% | [13]; [16] 97% and 98% | [13]; at 50.0 µM 93% and 92.5% | [14]; at 1.2 µM 96% | [14]; at 3.7 µM 98% | [14]; at 11.0 µM 98% | [14]; at 33.0 µM 97% | [14]; at 100.0 µM 97%
